# Assay results as given in the supplement of paper PMC11628255, “Interference of metal ions on the bioluminescent signal of firefly, Renilla, and NanoLuc luciferases in high-throughput screening assays” (Frontiers in Chemistry, 2024).
# ± gives the standard deviation of the averaged measurements.
# System: Renilla luciferase (RLuc)
# Assay: residual bioluminescent signal relative to negative control without GSH; higher = less interference (more residual luciferase signal)
# Conditions: screening conditions buffer
# Procedure: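 Selected metal salts at 3-4 concentrations tested on purified FLuc, NLuc or RLuc in screening buffer with 0, 0.2 or 2 mM glutathione added; 10 min enzyme pre-incubation at RT, luminescence 10 min after substrate. Signal normalised to negative control without GSH (% N_VALUE); triplicate wells.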
# [1] = metal salt concentration 0.2 mM, glutathione 0 mM
# [2] = metal salt concentration 0.2 mM, glutathione 0.2 mM
# [3] = metal salt concentration 0.2 mM, glutathione 2 mM
# [4] = metal salt concentration 1 mM, glutathione 0 mM
# [5] = metal salt concentration 1 mM, glutathione 0.2 mM
# [6] = metal salt concentration 1 mM, glutathione 2 mM
compound,measurement,setting,value
O=[N+]([O-])[O-].[Ag+] [silver nitrate],residual bioluminescent signal,"metal salt concentration 0.002 mM, glutathione 0 mM",116 ± 9.8%
same,residual bioluminescent signal,"metal salt concentration 0.002 mM, glutathione 0.2 mM",109 ± 15%
same,residual bioluminescent signal,"metal salt concentration 0.002 mM, glutathione 2 mM",165 ± 28%
same,residual bioluminescent signal,"metal salt concentration 0.0684 mM, glutathione 0 mM",49.2 ± 15%
same,residual bioluminescent signal,"metal salt concentration 0.0684 mM, glutathione 0.2 mM",115 ± 7.6%
same,residual bioluminescent signal,"metal salt concentration 0.0684 mM, glutathione 2 mM",160 ± 13%
same,residual bioluminescent signal,[1],5.26 ± 2.6%
same,residual bioluminescent signal,[2],119 ± 16%
same,residual bioluminescent signal,[3],174 ± 13%
same,residual bioluminescent signal,[4],2.52 ± 2%
same,residual bioluminescent signal,[5],102 ± 13%
same,residual bioluminescent signal,[6],171 ± 12%
O=[N+]([O-])[O-].O=[N+]([O-])[O-].[Cu+2] [copper(II) nitrate],residual bioluminescent signal,"metal salt concentration 0.1 mM, glutathione 0 mM",90.5 ± 7.6%
same,residual bioluminescent signal,"metal salt concentration 0.1 mM, glutathione 0.2 mM",101 ± 3.8%
same,residual bioluminescent signal,"metal salt concentration 0.1 mM, glutathione 2 mM",115 ± 12%
same,residual bioluminescent signal,"metal salt concentration 0.132 mM, glutathione 0 mM",79.1 ± 10%
same,residual bioluminescent signal,"metal salt concentration 0.132 mM, glutathione 0.2 mM",88.3 ± 16%
same,residual bioluminescent signal,"metal salt concentration 0.132 mM, glutathione 2 mM",135 ± 20%
same,residual bioluminescent signal,[1],107 ± 14%
same,residual bioluminescent signal,[2],98.8 ± 24%
same,residual bioluminescent signal,[3],120 ± 19%
same,residual bioluminescent signal,[4],2.29 ± 2.2%
same,residual bioluminescent signal,[5],27.7 ± 5.2%
same,residual bioluminescent signal,[6],122 ± 20%
O=[N+]([O-])[O-].O=[N+]([O-])[O-].[Zn+2] [zinc nitrate],residual bioluminescent signal,[4],112 ± 18%
same,residual bioluminescent signal,[5],116 ± 25%
same,residual bioluminescent signal,[6],158 ± 11%
same,residual bioluminescent signal,"metal salt concentration 2.5 mM, glutathione 0 mM",104 ± 9.8%
same,residual bioluminescent signal,"metal salt concentration 2.5 mM, glutathione 0.2 mM",110 ± 13%
same,residual bioluminescent signal,"metal salt concentration 2.5 mM, glutathione 2 mM",110 ± 6.2%
same,residual bioluminescent signal,"metal salt concentration 4.13 mM, glutathione 0 mM",89.4 ± 5%
same,residual bioluminescent signal,"metal salt concentration 4.13 mM, glutathione 0.2 mM",96.3 ± 13%
same,residual bioluminescent signal,"metal salt concentration 4.13 mM, glutathione 2 mM",46.9 ± 19%
same,residual bioluminescent signal,"metal salt concentration 10 mM, glutathione 0 mM",2.06 ± 0.69%
same,residual bioluminescent signal,"metal salt concentration 10 mM, glutathione 0.2 mM",4.57 ± 0.79%
same,residual bioluminescent signal,"metal salt concentration 10 mM, glutathione 2 mM",2.74 ± 2.1%
